# Measured values published in PubChem BioAssay AID504339 (National Center for Advancing Translational Sciences (NCATS), 2011).
# The campaign covered roughly 390,000 compounds. About 17,000 (4.4%) were called active. Not shown: some 8% with an inconclusive outcome. This is one part of a sample in which actives are shown more often than they occur. Values without a mark were called inactive. Calls follow the shape of the dose curve; as a rule, active = well fitted inhibition curve with a large enough effect; inconclusive = small, poorly fitted or top-dose-only effect; inactive = no such curve, though single readings can be large or run the other way.
# Molecular target: Lysine-specific demethylase 4A (Homo sapiens) (UniProt O75164)
# Test: qHTS Assay for Inhibitors of JMJD2A-Tudor Domain; also: nearly all actives have a fitted effect of over 50% in size
# Settings: AlphaScreen JMJD2A-Tudor / H3K4me3 peptide binding; series mostly up to 114 µM; activity change, negative = inhibition: at the top concentration
# % is scaled to controls: 0 for no effect and ±100 for the full control effect; potency is read from the fitted curve at half-maximal effect.
# Chain of Lysine-specific demethylase 4A (Homo sapiens) (O75164 whole entry, looked up, the tested form may be a part): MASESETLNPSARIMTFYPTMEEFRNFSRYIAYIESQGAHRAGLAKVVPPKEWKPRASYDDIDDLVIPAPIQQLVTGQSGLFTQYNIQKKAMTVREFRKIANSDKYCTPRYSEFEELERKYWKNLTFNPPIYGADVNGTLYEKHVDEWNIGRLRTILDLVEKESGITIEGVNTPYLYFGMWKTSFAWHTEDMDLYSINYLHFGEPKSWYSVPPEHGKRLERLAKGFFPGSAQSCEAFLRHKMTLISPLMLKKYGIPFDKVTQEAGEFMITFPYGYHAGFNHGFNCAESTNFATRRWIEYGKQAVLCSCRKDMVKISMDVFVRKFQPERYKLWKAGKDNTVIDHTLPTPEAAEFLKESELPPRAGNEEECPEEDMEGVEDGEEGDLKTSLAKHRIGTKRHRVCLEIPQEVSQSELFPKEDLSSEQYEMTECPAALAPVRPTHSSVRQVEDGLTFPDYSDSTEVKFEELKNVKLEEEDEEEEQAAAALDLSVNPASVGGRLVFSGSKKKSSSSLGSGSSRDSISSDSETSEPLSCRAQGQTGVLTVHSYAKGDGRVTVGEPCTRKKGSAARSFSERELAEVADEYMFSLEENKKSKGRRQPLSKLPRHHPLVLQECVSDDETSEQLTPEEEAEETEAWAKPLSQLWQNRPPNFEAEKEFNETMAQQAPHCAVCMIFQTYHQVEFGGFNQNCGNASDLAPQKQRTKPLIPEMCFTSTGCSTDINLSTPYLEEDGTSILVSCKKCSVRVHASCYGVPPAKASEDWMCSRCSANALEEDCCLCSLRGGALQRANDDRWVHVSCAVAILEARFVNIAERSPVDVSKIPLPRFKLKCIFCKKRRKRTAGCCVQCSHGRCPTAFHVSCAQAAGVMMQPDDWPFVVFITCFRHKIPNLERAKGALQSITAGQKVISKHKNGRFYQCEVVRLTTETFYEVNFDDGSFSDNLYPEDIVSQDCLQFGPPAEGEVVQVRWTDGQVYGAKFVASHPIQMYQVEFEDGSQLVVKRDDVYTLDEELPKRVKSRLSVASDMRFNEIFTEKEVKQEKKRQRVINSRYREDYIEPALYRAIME
SMILES,"activity change, negative = inhibition",Potency
COc1cc(C2C3=C(CCCC3=O)OC3=C2C(=O)CCC3)ccc1OCC(=O)Nc1ccccc1,-19.2%,
C=CC(=O)Nc1ccc(Nc2ccnc(Nc3ccc(N4CCN(C)CC4)cc3)n2)cc1,,31.6 µM (active)
O=S(=O)(NC1CC1)c1ccc(Cl)cc1,-7.53%,
O=C(C1=C(O)C(=O)N(c2ncccn2)C1c1cccs1)c1ccco1 (centres undefined),,20 µM (active)
N#Cc1ccccc1-n1c(N)c(C(=O)N2CCCC2)sc1=S,,56.2 µM (active)
CCc1ccccc1N(C)C(=O)C1CCCN(c2ncnc3onc(-c4ccc(F)cc4)c23)C1 (centres undefined),-0.647%,
COC(=O)c1c(C)c(C)nc(N)c1C#N,-5.35%,
O=C(C1CCN(C2CCN(Cc3cccc4c3OCO4)CC2)CC1)N1CCOCC1,-4.11%,
COc1ccccc1-c1cc2nc(C)c(CCC(=O)O)c(C)n2n1,1.33%,
Cc1ccc(OCC(=O)Nc2ccc(OCc3cc(=O)n4c(C)csc4n3)cc2)cc1C,-23.8%,
Cc1ccc(C2=C/C(=C\c3cccnc3)C(=O)O2)cc1,-18.6%,
Cc1ccc(-c2noc(-c3nnn(-c4cccc(C(F)(F)F)c4)c3N)n2)cc1,-19%,
CCCNC(=O)c1ccc(Cn2c(SCC(N)=O)nc3ccccc3c2=O)cc1,-18.5%,
CCc1ccc(NC(=O)CSc2nc3c([nH]c4ccccc43)c(=O)n2-c2cccc(OC)c2)cc1,-27.7%,
Cc1ccc(/C=C/C(=O)Nc2ccc([N+](=O)[O-])c(NC(=O)/C=C/c3ccc(C)o3)c2)o1,,79.4 µM (active)
CCOC(=O)Cn1c(=O)n(C2CCCCC2)c2nc(-c3cccc(OC)c3)nc(C(N)=O)c21,6.39%,
Fc1ccc(C(Nc2ccc(Cl)c(C(F)(F)F)c2)c2nnc(-c3ccccc3)o2)cc1 (centres undefined),-3.33%,
CCCCN(C)CCC(=O)Nc1ccc(Cl)cc1,11% [at 57.1 µM],
C=CCn1c(SCC(=O)NC23CC4CC(CC(C4)C2)C3)nc(O)cc1=O,-12.3%,
COc1ccccc1CNC(=O)c1ccccc1NC(=O)c1nsc2ccccc12,-7.14%,
Cc1cc(Cl)ccc1NC(=O)Cc1ccc(NC(=O)N2CCCCc3ccccc32)cc1,-24%,
O=S(=O)(NCCc1ccncc1)c1ccccc1,-7.32%,
Cc1ccc2[nH]c(C)c(CCNC(=O)NC3CCCCC3)c2c1,-4.56%,
COc1ccc(-c2nc(SCC(=O)N3CCCCC3C)n[nH]2)cc1 (centres undefined),-1.3%,
COc1ccc(-c2noc(CSc3nc4ccc(C)cc4[nH]3)n2)cc1,-16%,

SMILES,"activity change, negative = inhibition",Potency
COc1ccc(OC)c(CCNC(=O)CCCn2c(=O)c3cccn3c3cccnc32)c1,-6.23%,
CCN1CCN(C(=O)N[C@@H](C(=O)N[C@@H]2C(=O)N3C(C(=O)O)=C(CSc4nnnn4C)CS[C@H]23)c2ccc(O)cc2)C(=O)C1=O,-11%,
CCN(CC)S(=O)(=O)c1nnc(NC(=O)COc2ccccc2Cl)s1,,31.6 µM (active)
CCOC(=O)N1CCc2c(sc3c2c(=O)n(-c2ccc(CC)cc2)c(=O)n3C)C1,-3.31%,
COc1ccc(CNC(=O)c2ccc3c(c2)nc2n3CCOC2)c(OC)c1,-9.74%,
S=c1[nH]nc(-c2ccco2)n1/N=C/c1ccc(Br)s1,,28.2 µM (active)
Cc1ccc(Cl)cc1NC(=O)Cc1ccc(-n2c(C)nc3cccnc32)cc1,-6.21%,
Cc1cc([N+](=O)[O-])c(NC2CCCCC2)c([N+](=O)[O-])c1,,25.1 µM (active)
NS(=O)(=O)c1ccc(NC(=O)COc2ccc(S(=O)(=O)NC3CCCCC3)cc2)cc1,,inactive
Cc1cccc(NC(=O)c2cc3c(C)nn(-c4ccccc4)c3s2)c1,0.687%,
CCn1c2ccccc2c2nnc(N3CCN(c4cc(C)ccc4C)CC3)nc21,-12.2%,
Cc1nc(NC(=O)CN(C)S(=O)(=O)c2ccc(Cl)cc2)sc1C,-30.8%,
O=C(CN1CCN(C(=O)c2ccco2)CC1)Nc1ccc(Cl)c(C(F)(F)F)c1,6.53%,
COc1ccc(C2C(C(C)=O)=C(O)C(=O)N2CCc2c[nH]c3ccccc23)cc1 (centres undefined),-13.8%,
Cc1cc(NC(=O)C2CCC(CNS(=O)(=O)c3ccc(Br)s3)CC2)ccc1Br (centres undefined),-1.03%,
Brc1ccccc1/C=N/Nc1nc2ccccc2o1,-17.8%,
CCC(=O)N1N=C(c2ccc(OC)cc2)CC1c1cn(-c2ccccc2)nc1-c1cccs1 (centres undefined),-8.58%,
COc1cc(-c2cc3n(C)c(C)c(CCC(=O)Nc4ccc(F)cc4)c(=O)n3n2)cc(OC)c1OC,-8.06%,
CCc1cccc(NC(=O)CSc2nccn2C)c1,-5.6%,
COc1ccc(N2C(=O)C(CC(=O)Nc3ccccc3)N(Cc3ccc(OC)c(OC)c3)C2=O)cc1 (centres undefined),-15.8%,
S=C(NNC(=S)NC1CC2C=CC1C2)NC1CC2C=CC1C2 (centres undefined),,3.16 µM (active)
COc1cc(CNCCSc2nnnn2C)ccc1OCc1c(F)cccc1Cl,-14.2%,
N#Cc1c(N2CCCCC2)nc(N)c2c(N)nc(SCC(=O)O)cc12,,50.1 µM (active)
CSc1nc(-c2ccc(F)cc2)nc2c1Cc1c(CO)cnc(C)c1O2,-15%,
